# Measured values reported in PubChem BioAssay (NCATS).
# Records with an inconclusive call do not appear. Values without a mark were called inactive. Calls follow the shape of the dose curve; as a rule, active = well fitted inhibition curve with a large enough effect; inconclusive = small, poorly fitted or top-dose-only effect, or effect the other way; inactive = flat fitted curve, though single readings scatter.
# Biological target: ATP-dependent 6-phosphofructokinase (Trypanosoma brucei brucei) (UniProt O15648)
# Sequence (O15648 whole entry, looked up): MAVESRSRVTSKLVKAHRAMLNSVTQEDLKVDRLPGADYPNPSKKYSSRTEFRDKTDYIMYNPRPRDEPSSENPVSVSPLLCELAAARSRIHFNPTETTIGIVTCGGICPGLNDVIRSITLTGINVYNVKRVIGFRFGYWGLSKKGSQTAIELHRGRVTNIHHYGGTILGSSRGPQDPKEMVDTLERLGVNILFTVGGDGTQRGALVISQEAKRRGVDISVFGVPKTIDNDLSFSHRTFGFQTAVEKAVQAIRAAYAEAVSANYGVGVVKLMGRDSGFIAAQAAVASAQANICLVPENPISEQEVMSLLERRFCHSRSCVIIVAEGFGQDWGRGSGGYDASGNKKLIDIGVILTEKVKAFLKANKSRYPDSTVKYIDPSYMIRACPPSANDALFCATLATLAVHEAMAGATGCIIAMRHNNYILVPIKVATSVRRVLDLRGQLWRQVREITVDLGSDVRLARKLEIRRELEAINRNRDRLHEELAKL
# Test: qHTS Assay to Find Inhibitors of T. brucei phosphofructokinase: hit validation (AID 492961);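 also: luminescence reports ADP formed as PFK phosphorylates fructose-6-phosphate with ATP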
# Conditions: T. brucei PFK, ADP-Glo luminescence; series mostly up to 51.4 µM; activity change, negative = inhibition: at the top concentration
# Method in brief: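 In this biochemical qHTS validation, titrated compounds were tested against 1.25 nM PFK with 0.1 mM ATP and 0.5 mM F6P. Percent activity came from controls lacking or containing enzyme.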
# % is scaled to controls: 0 for no effect and ±100 for the full control effect.
row,SMILES,"activity change, negative = inhibition [%]"
1,CN1c2c(nc(N)[nH]c2=O)NCC1CNc1ccc(C(=O)NC(CCC(=O)O)C(=O)O)cc1 (stereo not given),-11.2
2,CC1=CCC2CC1C2(C)C (stereo not given),0.234
3,C=CC[N+]1([C@H]2C[C@H]3[C@@H]4CC[C@H]5C[C@H](O)[C@@H](N6CCOCC6)C[C@]5(C)[C@H]4CC[C@]3(C)[C@H]2OC(C)=O)CCCC1,4.04
4,FC(F)(F)C(F)(F)C(F)(F)C(F)(F)C(F)(F)C(F)(F)F,-7.24
5,O=C(O)COc1ccc(CCNS(=O)(=O)c2ccccc2)s1,-11.1
6,O=C1c2ccccc2CN2C(=O)c3ccccc3CN12,-4.8
7,OC/C=C/c1ccccc1,-2.16
8,CCCc1ccc(C(=O)O)cc1,8.91
9,CCC(=O)c1ccc2c(c1)N(CCCN1CCN(CCO)CC1)c1ccccc1S2,4.64
10,CC(=O)Nc1ccc(OC(C)=O)cc1,8.54
11,CCOC(=O)c1cc(-c2ccccc2)nc2ccc(C)cc12,-4.89
12,CC(=O)N[C@@H]1C(O[C@H]2O[C@H](C(=O)O)C(O)[C@H](O)[C@H]2O)[C@H](O)[C@@H](CO)O[C@H]1O[C@@H]1C(C(=O)O)O[C@@H](O[C@H]2[C@H](O)[C@@H](CO)OC(O)[C@@H]2NC(C)=O)[C@H](O)[C@H]1O (stereo not given in full),18.1
13,CN1C(C(=O)Nc2ccccn2)C(=O)c2sc(Cl)cc2S1(=O)=O (stereo not given),-4.61
14,NC(N)=O,0.386
15,CN[C@@H]1[C@H](O[C@H]2[C@H](O[C@H]3[C@H](O)[C@@H](O)[C@H](N=C(N)N)[C@@H](O)[C@@H]3N=C(N)N)O[C@@H](C)[C@]2(O)C=O)O[C@@H](CO)[C@H](O)[C@H]1O,3.26
